Reference: PubChem BioAssay (Tox21)
“And” between values parts separate entries of the source, which are not always exact repeats. Equal entries are not always repeated. Records with an inconclusive call do not appear. Where a call stands in place of a potency, no number is given. Values without a mark were called inactive. The source made the active and inactive calls. The call rests on the fitted dose curve.

assay: qHTS assay to identify small molecule agonists of the AP-1 signaling pathway - cell viability counter screen (AID 1159525); settings: ME-180 (cervical carcinoma) AP-1-bla cells viability, ATP luminescence, 5 h; series mostly up to 76.8 µM; further: nearly all actives have a fitted effect of over 55% in size
Excerpt: National Center for Advancing Translational Sciences [NCATS]
NIH Chemical Genomics Center [NCGC]
U.S. Environmental Protection Agency [EPA]
National Institutes of Environmental Health Sciences [NIEHS]
National Toxicology Program [NTP]
U.S. Food and Drug Administration [FDA]
Activator protein-1 (AP-1), a transcription factor, plays an important role in tumor genesis by regulating genes involved in cell proliferation, differentiation, apoptosis, and angiogenesis. AP-1 activity is induced by a complex network of signaling pathways that involves extracellular signals, such as growth factors. The AP-1 protein complex formed from c-Fos and c-Jun binding to the AP-1 response element results in transcriptional activation of genes containing such elements within their promoter.
Low molecular weight molecules have been discovered and developed to modulate various components of these signaling pathways, for example, MAP kinase inhibitors. However, many points of pathway modulation remain untested due to the lack of chemical probes making this signaling locus of general interest.
Using a beta-lactamase reporter-gene under control of the AP-1 response element, a cell-based assay [CellSensor(TM) AP-1-bla ME-180 developed by Invitrogen Corp.] was used to measure EGF-induced signaling. The Tox21 10K library compounds were measured for their ability to positively modulate the action of EC50 EGF on reporter gene activity. Compounds were screened in a 15-pt titration series in 1536-well format. The cytotoxicity of the Tox21 compound library against this cell line was tested in parallel by measuring the intra cellular ATP content in the same wells.
Tox21 Assay Protocol Summary:
2500 cells/5uL in Opti-MEM medium containing 0.5% dialyzed FBS, 0.1 mM NEAA, 1 mM sodium pyruvate and 10 mM HEPES was dispensed into 1536-well black wall/clear bottom plates using a Multidrop dispenser and cells were cultured at 37 degrees Celsius overnight. Next day 23 nL of compounds dissolved in DMSO, positive controls or DMSO were delivered to each well using a pin tool. The plates were incubated at 37 degrees Celsius for 5 hours. 1 uL of LiveBLAzerTM B/G FRET substrate (Solution A+B+C+D) was added to each well using a Flying Reagent Dispenser. After incubated at room temperature for 2.5 hours the plates were measured on an EnVision plate reader at Excitation 405nm, Emission1=460nm and Emission 2=530nm. The %Activity was determined from the ratio of 460nm/530nm.
After the plates were read for Beta-Lactamase assay on Envision; 3 ul Cell Titer Glo (Promega) was added to measure the cytotoxicity and the plates were then incubated at RT in dark for 30 min. The luminescence was read on ViewLux (Perkin Elmer, Shelton, CT) using 6 sec exposure. ViewLux data was expressed as relative luminescence units.
For primary data analysis, raw plate reads for each titration point were first normalized relative to […] EGF control (100%) and DMSO only wells (basal, 0%).
For primary data analysis for viability assay, raw plate reads for each titration point were first normalized Tetra n-octyl ammonium bromide control (-100%) and DMSO (control, 100%).

Compound | Potency | viability change, negative = cytotoxic
Cc1cccc(O)c1 | inactive | 
Nc1cc([N+](=O)[O-])ccc1O | inactive | 
CCC(O)OC(O)CC (stereo not given) | inactive | 
O=C(O)CC(C(=O)O)C(CC(=O)O)C(=O)O (stereo not given) | inactive | 
CC(O)COCC(C)O (stereo not given) | inactive | 
FC(F)(F)c1ccc(Cl)c(Cl)c1 | inactive | 
CC1=CCC2CC1C2(C)C (stereo not given) | inactive | 
c1c[nH]cn1 | inactive | 
O=C1CCC(N2C(=O)c3ccccc3C2=O)C(=O)N1 (stereo not given) | inactive | 
COc1ccc(Cl)cc1C(=O)NCCc1ccc(S(=O)(=O)NC(=O)NC2CCCCC2)cc1 | inactive | 
C=C(C)C(=O)OCCOCCOCCOC(=O)C(=C)C | inactive | 
CCCCCCOCCO | inactive | 
CN(C)CCOCCN(C)C | inactive | 
CC(=O)Nc1cccc(O)c1 | inactive | 
O=P(OC(CCl)CCl)(OC(CCl)CCl)OC(CCl)CCl | inactive | 
O=C(O)c1cc(=O)c2c(OCC(O)COc3cccc4oc(C(=O)O)cc(=O)c34)cccc2o1 | inactive | 
CC1CCC2CC1C2(C)C (stereo not given) | inactive | 
c1ccc2scnc2c1 | inactive | 
CC(=O)CC(=O)Nc1ccccc1 | inactive | 
CCCCC(CC)COC(=O)CCCCC(=O)OCC(CC)CCCC (stereo not given) | inactive | 

Compound | Potency | viability change, negative = cytotoxic
CCCC(C)=O | inactive | 
CCc1cccc(C)c1N | inactive | 
CCCCCCCCCCCCS | inactive | 
OC[C@H]1O[C@@](CO)(O[C@H]2O[C@H](CO)[C@@H](O)[C@H](O)[C@H]2O)[C@@H](O)[C@@H]1O | inactive | 
O=C=NCCCCCCN=C=O | inactive | 
OCCOCCOCCO | inactive | 
O=S1(=O)CC=CC1 | inactive | 
CCCCCC1=CCCC1=O | inactive | 
O=C(O)c1ccc(C(=O)O)cc1 | inactive | 
C[Si](O[Si](C)(C)C)O[Si](C)(C)C | inactive | 
CCN(CC)CCCC(C)Nc1ccnc2cc(Cl)ccc12 (stereo not given) |  | 0.716% [at 6.97 µM] and 1.22% [at 15.8 µM]
O=C(O)c1cc(O)c(O)c(O)c1 | inactive | 
CCCCCC(N)=O | inactive | 
CC1=C(C)S(=O)(=O)CCS1(=O)=O | inactive | 
CN(C)CCCN | inactive | 
O=C(O)[C@H](O)[C@@H](O)[C@H](O)[C@H](O)CO | inactive | 
NNc1nncc2ccccc12 | inactive | 
CC(C)(C)[C@@H](O)[C@@H](Cc1ccc(Cl)cc1)n1cncn1 | inactive | 
Cc1ccc2oc(=O)ccc2c1 | inactive | 
COc1cc(Cc2cnc(N)nc2N)cc(OC)c1OC | inactive | 
